High-throughput results: PubChem, several laboratories
HSP90 refold inh = HSP90 inhibitors, primary screen, cell lysate, luminescence | Heat shock protein HSP 90 (rabbit reticulocyte lysate; luciferase refolding) | Rabbit reticulocyte lysate, luciferase refolding luminescence, 3 h | inhibition, % at 5.6 µM | 0.91% of 290,000 active | AID 1789, 2009;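 active = inhibition above the screen-wide mean plus 3 SD, computed separately per campaign, cut at about 16% in these data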;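 note: 0% = DMSO wells and 100% = 60 µM geldanamycin wells; inhibitors lower the luminescence because luciferase stays unfolded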
EBV LMP1 NFkB = EBV LMP1-driven NF-kappaB luciferase reporter inhibitors, primary screen, cell-based, luminescence, single point; 0.69% of 350,000 active; AID 504558, 2011; LMP1-induced NF-kappaB luciferase reporter cells; inhibition, % at 12.5 µM; in the data active = inhibition above about 41%; inconclusive = no clear call, values can overlap the other calls;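 note: 0% = neutral control wells and 100% = reference inhibitor control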
LGR2 antag = inhibitors of bursicon-induced LGR2 CRE-luciferase signal, primary screen, cell-based, HEK293, CRE-luciferase reporter, bursicon stimulation; AID 720647, 2013; inhibition, % at 9.99 µM; 0.35% of 380,000 active; bursicon-stimulated, 4 h;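 active = drop in luminescence signal, shown as inhibition above about 50% in the replicate tests, limit read from the data, passing the limit was not always enough; inconclusive = probably only some replicates passing the limit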;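 note: agonist challenge used bursicon conditioned medium at about half maximal strength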
TROY signal inh = inhibitors of TROY-driven NF-kB signaling, primary screen, Q293 LMP1-TROYcd cells, NF-kB luciferase, uHTS; inhibition, % at 10 µM; 0.98% of 360,000 active; Q293 LMP1-TROYcd NF-kB luciferase reporter, 4 h;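 active = compounds whose plate-normalised and pattern-corrected inhibition of the luciferase reporter signal at the single screening dose is 50% or more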
aDG glyco act = activators of alpha-DG glycosylation, primary screen, uHTS, Pro5-aDG cells, AlphaScreen. alpha-DG glycosylation AlphaScreen (IIH6); 0% Pro5, 100% B10-LARGE cell signal. activation, % at 10 µM. 0.22% of 360,000 active;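 active = activation of at least 8% versus controls, or a plate z-score of at least 8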;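 note: Pro5 are CHO cells carrying HIG-tagged alpha-DG that lacks glycosylation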
TWEAK Fn14 block = inhibitors of TWEAK-Fn14 signaling, primary screen, luciferase reporter cells, uHTS. TWEAK-stimulated Fn14 reporter cells, luciferase luminescence, 8 h. inhibition, % at 10 µM. 2% of 360,000 active; in the data active = inhibition above about 50%
The depositor's hits bear a star; ? = inconclusive; . = not tested or not shown; ! = a repeat was not active. Hits are enriched below; roughly 2.6% of the tested compounds scored in any of these assays.

SMILES	HSP90 refold inh	EBV LMP1 NFkB	LGR2 antag	TROY signal inh	aDG glyco act	TWEAK Fn14 block
CCC(=O)N1C[C@@H]2[C@H](c3ccccc31)[C@H](CO)N2Cc1ccccc1Cl	.	.	1.1	.	.	.
O=C(NNC(=S)NCc1ccco1)c1ccccc1Br	3.4	2.3	4.2	-3.2	0.4	2.7
N#Cc1ccc(-c2ccc(C3[C@@H]4CN(C(=O)C5CCC5)C[C@H]3N4)cc2)cc1 (some centres not stated)	.	.	69.8*!	.	.	.
c1ccc2c(c1)oc1c(Nc3ccc4c(c3)OCCO4)ncnc12	5.4	-13.2	24.8	-38.7	-0.6	67.4*
O=C(COc1ccc(Br)cc1Cl)NC(=S)N1CCc2ccccc21	-2.9	-41.4	-54.8	-37.5	0.0	-69.9
COc1cc(/C=C2/SC(=S)N(Cc3ccccc3)C2=O)ccc1OCC(=O)O	2.2	46.9*	1.7	-11.9	0.0	-39.4
COc1cccc(-c2ccc([C@H]3[C@@H](CO)N4C(=O)CNC[C@@H]34)cc2)c1	.	.	-15.6	.	.	.
Cc1ccnc(NC(=O)/C=C/c2cccs2)c1	1.9	17.8	13.4	-9.1	-0.1	53.5*
CC(Sc1nc(-c2ccc(F)cc2)cs1)C(=O)N1c2ccccc2CC1C (configuration not stated)	3.6	59.1*	11.5	9.1	0.1	30.0
Cc1noc(C)c1NC(=O)N(C)C[C@@H]1Oc2c(NC(=O)C3CC3)cccc2C(=O)N([C@H](C)CO)C[C@@H]1C	.	.	-8.2	.	.	.
C[C@H](CO)N1C[C@H](C)[C@H](CN(C)Cc2ccccc2)Oc2ccc(NS(=O)(=O)c3ccc(Cl)cc3)cc2C1=O	.	.	-15.4	.	.	.
N/C(Cc1ccc([N+](=O)[O-])cc1)=N\OC(=O)c1ccc2ccccc2c1	1.0	-17.9	.	58.9*	0.2	-2.6
Cc1noc(C)c1NC(=O)N(C)C[C@H]1Oc2ccc(NC(=O)Nc3ccccc3)cc2CC(=O)N([C@@H](C)CO)C[C@H]1C	.	.	5.7	.	.	.
COc1ccc(Sc2ccc(/C=C3\C(=O)NN(c4ccccc4)C3=O)o2)cc1	2.8	0.1	-12.1	17.3	1.5	92.8*
O=C(O)c1cccc(N/N=C/c2cccs2)c1	51.7*	56.7*	100.3*	-62.7	0.1	48.5
CC(C)CCN1C(=O)c2ccc(C(=O)Nc3cc(C(=O)O)cc(C(=O)O)c3)cc2C1=O	-2.7	-1.2	6.9	-15.0	0.0	-1.7
O=C(O)CSc1cc(NS(=O)(=O)c2ccc(Cl)cc2)c2ccccc2c1O	14.0	9.1	1.5	46.2	3.8*	93.6*
CN(C)C(=O)C[C@H]1C[C@@H]2c3cc(NC(=O)Nc4ccc(F)cc4)ccc3O[C@@H]2[C@H](CO)O1	.	.	-4.6	.	.	.
CCNC(=S)Nc1sc2c(c1C#N)CCC(C)C2 (configuration not stated)	1.7	59.4*	-8.5	-47.1	-0.3	-23.2
CC(=O)Nc1ccc(OCCC[n+]2ccccc2)cc1	1.9	-0.3	19.4	12.5	0.7	13.0
CN1C2CCC1/C(=C/c1cccn1C)C(=O)/C2=C\c1cccn1C	1.0	-1.6	-11.8	0.6	-0.5	-3.8
O=C(CN1C(=O)C2C3C=CC(C3)C2C1=O)Nc1nc2ccccc2[nH]1 (configuration not stated)	4.2	1.1	3.6	.	-0.2	72.8*
O=C(COc1ccccc1)OCC(=O)N1CCCc2ccccc21	.	1.5	9.9	59.8*	-0.2	0.2
O=C(C#Cc1cccc([N+](=O)[O-])c1)c1ccccc1	-2.4	45.8*	.	63.1*	-0.3	66.3*
Cc1ccc([C@H]2C(C(=O)O)=CC[C@@H](c3ccc(Cl)c(Cl)c3)N2S(=O)(=O)c2ccc(C)cc2)cc1	.	-1.8	-6.9	57.3*	-0.2	9.9
SMILES	HSP90 refold inh	EBV LMP1 NFkB	LGR2 antag	TROY signal inh	aDG glyco act	TWEAK Fn14 block
CCOc1ccc(CNc2ccc(N3CCN(Cc4ccccc4)CC3)cc2)cc1	-3.5	4.3	4.4	11.8	-0.3	24.1
COc1ccc(C(=O)Nc2cccc(-c3nnc(-c4ccco4)o3)c2)cc1	1.8	-8.1	.	22.9	-0.2	56.9*
COc1ccc(C#Cc2cccc(-c3nc(C(=O)N4CCN(C)CC4)cc4c3[C@@H](CCO)N(S(=O)C(C)(C)C)C4)c2)cc1OC (some centres not stated)	.	.	-12.8	.	.	.
CC1OC(CC(=O)O)CC2=C1C(=O)c1c(O)cccc1C2=O (configuration not stated)	.	88.1*	98.8*	63.9*	-0.7	105.7*
COc1ccc(C(=O)NC(=C(Cl)Cl)S(=O)(=O)c2ccc(C)cc2)cc1	3.4	-26.6	-11.0	-6.2	0.0	44.7
CN1C(=O)c2cc(NS(=O)(=O)c3ccc(F)cc3)ccc2OC[C@H]2O[C@@H](CC(=O)Nc3cccc4ccccc34)CC[C@@H]21	.	.	-9.2	.	.	.
COc1ccccc1/C=N/NC(=O)CSc1ccc2ccccc2n1	1.6	-16.7	-14.3	48.7	0.1	52.0*
O=C(/C=C/c1ccc(F)cc1)N1CCN(S(=O)(=O)/C=C/c2ccccc2)CC1	-1.7	-1.9	17.2	-0.9	-0.2	8.4
CCCCNS(=O)(=O)c1ccc2nc(SCC(=O)Nc3sccc3C#N)[nH]c2c1	0.2	15.1	.	70.6*	0.1	-6.1
CCCn1c(C)cc(C(=O)COc2ccc(-c3nnco3)cc2)c1C	16.4*	-11.8	-44.5	12.7	0.1	6.3
Cc1csc(NC(=O)c2ccc(C)c([N+](=O)[O-])c2)n1	11.8	-17.5	7.9	16.8	-0.1	68.2*
O=C(C[C@@H]1CC[C@H]2[C@@H](COC[C@@H](O)CN2Cc2ccncc2)O1)NCc1ccccc1Cl	.	.	5.5	.	.	.
CCNC(=O)C[C@H]1CC[C@@H]2[C@H](COc3ccc(NC(=O)c4cccc(C(F)(F)F)c4)cc3C(=O)N2C)O1	.	.	11.5	.	.	.
O=C(/C(N=Nc1cccc(C(F)(F)F)c1)=C(/O)c1cccs1)C(F)(F)F	-5.9	-14.1	.	9.0	0.0	56.8*
CC=Cc1ccc2n(c1=O)C[C@H]1[C@H](CO)[C@@H](C(=O)Nc3ccc(-c4ccccc4)cc3)N(C(=O)CC)[C@@H]21 (mixture of isomers)	.	.	-4.3	.	.	.
C=CCN(CC=C)c1ncnc2[nH]ncc12	.	29.1	1.0	31.6	0.5	67.2*
COC(=O)c1ccc(CN2CC(=O)N3[C@@H](CO)[C@H](c4ccc(-c5ccccc5F)cc4)[C@@H]3C2)cc1	.	.	-17.3	.	.	.
O=C(NCC[C@@H]1CC[C@H](NS(=O)(=O)c2ccc(Oc3ccccc3)cc2)[C@@H](CO)O1)C1CC1	.	.	1.8	.	.	.
Cc1noc(C)c1NC(=O)N(C)C[C@@H]1OCCCC[C@@H](C)Oc2ccc(NC(=O)C3CCCCC3)cc2C(=O)N([C@@H](C)CO)C[C@@H]1C	.	.	-19.9	.	.	.
